In PubChem BioAssay (EPA / NIEHS):
The source made the active and inactive calls. The calls were made as follows: active = hit-call score of the fitted dose curve at least 0.9, where 1 is the maximum; inactive = score below 0.9.

The compounds below were run on Pselectin, SELP (gene 6403) (assay: BSK_4H_Pselectin: BioMAP Diversity Plus: 4H Assay for Pselectin Biomarker Activity (AID 2283026)). Settings: primary human endothelial cells (HUVEC); actives raise or lower the signal.
Experimental: BSK_4H is a cell-based, multiplexed-readout assay that uses umbilical vein endothelium, a human vascular primary cell, with measurements taken at 24 hours after chemical dosing in a 96-well plate.BSK_4H_Pselectin is an assay component measured in the BSK_4H assay. It measures P-Selectin antibody related to regulation of gene expression using ELISA technology.Data from the assay component BSK_4H_Pselectin was analyzed into 1 assay endpoint. This assay endpoint, BSK_4H_Pselectin, was analyzed with bidirectional fitting relative to DMSO as the negative control and baseline of activity. Using a type of binding reporter, gain or loss-of-signal activity can be used to understand changes in the signaling as they relate to the gene SELP. Furthermore, this assay endpoint can be referred to as a primary readout, because this assay has produced multiple assay endpoints where this one serves a signaling function. To generalize the intended target to other relatable targets, this assay endpoint is annotated to the cell adhesion molecules intended target family, where the subfamily is selectins.
The levels of cell surface (or secreted, indicated by the prefix "s") biomarker endpoints were measured by ELISA. Overt cytotoxicity to cells in confluent adherent cultures (all systems other than the BT system) was assessed by measuring total protein levels using sulforhodamine B (SRB) staining in parallel cultures at the time of biomarker measurements, indicated as SRB endpoints. For proliferation assays for adherent cell types, individual cell types are cultured at sub-confluence and relative cell numbers quantified by SRB staining at time points optimized for each system (48 h: 3C and CASM3C systems; 72 h: BT and HDF3CGF systems; 96 h: SAg system). SRB was performed by staining cells with 0.1% SRB after fixation with 10% TCA and reading wells at 560 nm.Viability and proliferation of PBMC (T cells) was quantified by Alamar Blue reduction for the SAg and BT systems. For PBMC viability (referred to as PBMC Cytotoxicity within the assay endpoint names), cells were plated (75,000/well in a 96-well plate) and then chemical samples added for 1 h before addition of activators, SEB and TSST-1 (20 ng/mL final concentration each). Cells were incubated for 90 h. Then, Alamar Blue (20 uL/well) (Invitrogen, Cat DAL1100) was added for 6 h, and the plates were read with a fluorescence microplate reader at 546/580 nm (excitation/emission). For PBMC proliferation, cells were plated and activated as above but incubated for only 16 h prior to addition of Alamar Blue. Plates were read after 6 h.
CCOc1cccc(-n2cc(C(=O)N3CCN(c4cc(C(=O)O)c5ccccc5c4)CC3)nc2-c2ccc(C)cc2)c1 was tested, and the AC50 was 26.2 µM (active).
With O=C1OC(=O)C2C3C=CC(C3)C12 (stereo not given) the outcome was “inactive”.
In the case of CNS(=O)(=O)c1cc(C(=O)N2CCC(CCN3C4CCC3CC(n3c(C)nc5ccccc53)C4)(c3cccc(F)c3)CC2)c(Cl)cc1F (stereo not given), the AC50 is reported as 13.2 µM (active).
With CCOC(=O)c1ccc(C2CCC(NC[C@H](O)COc3ccc(O)c(NS(C)(=O)=O)c3)CC2)cc1 (stereo not given in full) the AC50 was 27 µM (active).
With On1ccccc1=S the AC50 was 11.8 µM (active).
For O=C1CCC(N2C(=O)c3ccccc3C2=O)C(=O)N1 (stereo not given), the outcome was “inactive”.
With CCCCCCCCO the outcome was “inactive”.
In the case of Fc1ccccc1[C@@H](F)COC1CCC(Nc2ncnc3[nH]ncc23)CC1 (stereo not given in full), the AC50 is reported as 29.2 µM (active).
For Nc1nc2ncc(CNc3ccc(C(=O)N[C@@H](CCC(=O)O)C(=O)O)cc3)nc2c(=O)[nH]1, the outcome was “inactive”.
COC(=O)c1ccccc1O was tested, and the outcome was “inactive”.
C[C@](N)(Cc1ccc(O)c(O)c1)C(=O)O was tested, and the outcome was “inactive”.
O=C(O)c1cccc(N(Cc2cccnc2)c2ccc(OC(F)F)c(OC(F)F)c2)c1 was tested, and the AC50 was 2.44 µM (active).
C1=CCCC=CCCC=CCC1 was tested, and the outcome was “inactive”.
With COC(=O)c1c(Cl)c(Cl)c(C(=O)OC)c(Cl)c1Cl the outcome was “inactive”.
With Cc1ccc(S(=O)(=O)O)cc1C the outcome was “inactive”.
For Cc1ccc(C)c(O)c1, the outcome was “inactive”.
In the case of CCc1cc(SCc2sc(-c3ccc(C(F)(F)F)cc3)nc2CN2CCN(c3ccc(OC)cc3)CC2)ccc1OCC(=O)O, the AC50 is reported as 11.3 µM (active).
In the case of CC1=CC(=O)CC(C)(C)C1, the outcome is reported as “inactive”.
With C1N2CN3CN1CN(C2)C3 the outcome was “inactive”.
For COc1ccc(/C=C/S(=O)(=O)NC(=O)c2ccc(C)cc2Cl)cc1, the outcome was “inactive”.
For CC(C)c1cccc(C(C)C)c1N1C(=O)c2ccc(O)cc2C1=O, the AC50 was 8.54 µM (active).
For CCN(C(=O)c1cc(C)cc(OC[C@H](C)Nc2ccncc2)c1)C(C)C, the outcome was “inactive”.
With O=P(OC(CCl)CCl)(OC(CCl)CCl)OC(CCl)CCl the outcome was “inactive”.
With C=CC(=C)CCC=C(C)C the outcome was “inactive”.
For Oc1ccc2c(c1)-c1ccccc1C2, the outcome was “inactive”.
For Nc1cccc(N)c1, the outcome was “inactive”.
For Cn1c(=O)c2c(ncn2C)n(C)c1=O, the outcome was “inactive”.
With CC(=O)OCCC(C)C the outcome was “inactive”.
With O=c1n(CC2CO2)c(=O)n(CC2CO2)c(=O)n1CC1CO1 (stereo not given) the AC50 was 11.8 µM (active).
For O=C(NS(=O)(=O)/C=C/c1ccccc1)c1ccc(F)cc1Cl, the outcome was “inactive”.
With CC(C)=CCCC(C)CCO (stereo not given) the outcome was “inactive”.
For O=C(O)CC(O)C(=O)O (stereo not given), the outcome was “inactive”.
With CC(O)CN(CCN(CC(C)O)CC(C)O)CC(C)O (stereo not given) the outcome was “inactive”.
CCCCC(CC)COC(=O)CCCCCCCCC(=O)OCC(CC)CCCC (stereo not given) was tested, and the outcome was “inactive”.
In the case of COCCOCCOCCOC, the outcome is reported as “inactive”.
In the case of CCn1nc(Cc2ccccc2)cc1C1CCN(C[C@H]2C[C@H](N(C)[C@@H](C(=O)O)C(C)C)C[C@@H]2c2cccc(F)c2)CC1, the outcome is reported as “inactive”.
With CC[C@H]1CC[C@H](NCc2cc3c(cc2OC)[C@H]2C[C@H]2C(=O)N3C)[C@H](c2ccccc2)N1 the outcome was “inactive”.
With CC(C)=CCC/C(C)=C/CO the outcome was “inactive”.
For COC(=O)CC(=O)OC, the outcome was “inactive”.
In the case of COc1cccc(-c2ccc(/C=C\CN3CCCCCC3)cc2Cl)c1, the AC50 is reported as 26.5 µM (active).
